Molecules are shown by their SMILES. Inconclusive results are not listed. Entries that show only a call come without a potency. Active and inactive are the calls of the source. Calls come from the whole dose curve; as a rule, active = well fitted curve in the direction sought with a large enough effect in the signal ratio, with a control signal flat (not every such curve was filed as active); inconclusive = small, poorly fitted or top-dose-only effect, or a change in a side signal; inactive = no such curve, though single readings can be large or run the other way; the % refers to the signal ratio.

The assay can be described thus: qHTS Assay for Identification of Small Molecule Inducers of Hypoxia Response (AID 2120). Conditions: hypoxia response reporter cells, beta-lactamase ratio readout; series mostly up to 104 µM. An excerpt: NIH Chemical Genomics Center [NCGC]
NIH Molecular Libraries Screening Centers Network [MLSCN]
National Institutes of Environmental Health Sciences [NIEHS]
National Toxicology Program [NTP]
Hypoxia-inducible factor-1 (HIF-1) is the major hypoxia-regulated transcription factor that controls cellular responses to low oxygen concentration. HIF-1 is composed of two subunits: hypoxia responsive HIF-1a and constitutively expressed HIF-1b, which is also known as aryl hydrocarbon receptor nuclear translocator. During hypoxic conditions, HIF-1a heterodimerizes with HIF-1b and translocates into the nucleus where the HIF-1 complex binds to the hypoxia-response element (HRE) and activates expression of target genes such as VEGF (vascular endothelial growth factor). The HIF-1 pathway is essential to normal growth and development, and is involved in the pathophysiology of cancer, inflammation, and ischemia.
Using a beta-lactamase reporter-gene under control of the hypoxia response element, a cell-based assay [CellSensor(TM) HRE-bla ME-180 developed by Invitrogen Corp.] was used to measure hypoxia-induced signaling. Library compounds were measured for their ability to induce the reporter gene activity. Compounds were screened in a titration series in 1536-well format. The inducers were identified based on the AC50 values derived from the screening data.
NCGC Assay Protocol Summary
2500 cells/5uL in Opti-MEM medium containing 0.5% dialyzed FBS, 0.1 mM NEAA, 1 mM sodium pyruvate and 10 mM HEPES was dispensed into 1536-well plates and cells were cultured at 37 degrees Celsius for 4-5 hours and then 23 nL of compounds or DMSO were delivered to each well using a pin tool. The plates were incubated at 37 degrees Celsius for 17 hours. 1 uL of CCF4-dye mixture was added to each well. After incubated at room temperature for 2.5 hours the plates were measured on an EnVision plate reader at Excitation 405nm, Emission1=460nm and Emission 2=530nm. The %Activity was determined from the ratio of 460nm/530nm.
Consider `CN(C)c1ccccc1`, for which the Potency result was “inactive”.

As to `CN(C)N=O`, the Potency entry was “inactive”. With `CC(=O)[O-].CC(=O)[O-].CC(=O)[O-].[Cr+3]`, the Potency entry was “inactive”. For `C=C(Cl)CSC(=S)N(CC)CC` the value was “inactive”; for `O=[N+]([O-])c1ccc2c3c(cccc13)CC2`, “inactive”. Take `C[N+](=O)[O-]`: the Potency result is “inactive”. Under `CCOS(C)(=O)=O` stands “inactive”; under `N#CC(Cl)(Cl)Cl`, “inactive”. For `CN(C)C(=O)Nc1cccc(C(F)(F)F)c1` the value was “inactive”; for `CCN(CC)CCO`, “inactive”. Under `COc1ccc(C=O)cc1` stands “inactive”; under `CC1CC(=O)O1` (stereo not given), “inactive”; under `CN1CSC(=S)N(C)C1`, “inactive”. Consider `O=[N+]([O-])c1ccccc1CCl`, for which the Potency result was “inactive”. Under `ClP(Cl)(Cl)(Cl)Cl` stands “inactive”; under `CCC[N+](=O)[O-]`, “inactive”; under `C=CCO`, “inactive”. Consider `CCOP(=O)(OCC)OCC`, for which the Potency entry was “inactive”. For `N#CCCCCC#N` the value was “inactive”; for `O=[N+]([O-])c1cc(Cl)c(Cl)cc1Cl`, “inactive”. Take `C=C(C)CCl`: the Potency entry was “inactive”. Under `COc1cc(-c2ccc(N)c(OC)c2)ccc1N` stands “inactive”; under `Cc1ccc2c(C)cccc2c1`, “inactive”; under `O=S(=O)(Cl)c1ccccc1`, “inactive”. Consider `N#CCBr`, for which the Potency entry was “inactive”. Consider `CC12CC1(C)C(=O)N(c1cc(Cl)cc(Cl)c1)C2=O` (stereo not given), for which the Potency entry is “inactive”. On to `c1ccc(Nc2ccc(Nc3ccccc3)cc2)cc1`, for which the Potency result is “inactive”. For `C=CCOCC1CO1` (stereo not given) the value was “inactive”. For `Cc1cccc(N)c1C` the value was “inactive”; for `N#CCCC#N`, “inactive”; for `O=P(OCCCl)(OCCCl)OCCCl`, “inactive”. Under `[O-][Cl+]O` stands “inactive”; under `C=CC(=O)OCC(CC)CCCC` (stereo not given), “inactive”. `ClCCOCCCl`: the Potency entry is “inactive”. Turning to `CCN(CC)N=O`, the Potency result was “inactive”. For `Nc1cccc(Cl)c1` the value was “inactive”; for `Oc1cccc(Cl)c1Cl`, “inactive”; for `C=CC(=O)OCCO`, “inactive”.

Turning to `O=[N+]([O-])c1ccc(O)c([N+](=O)[O-])c1`, the Potency result is “inactive”. Under `c1ccc(NNc2ccccc2)cc1` stands “inactive”.

Source of the values: PubChem BioAssay (NCATS).
